Results: paper PMC7862700, “An all-to-all approach to the identification of sequence-specific readers for epigenetic DNA modifications on cytosine”

What was measured:
Experiment in all cases: DAPPL (digital affinity profiling via proximity ligation, sequencing); 10 mM Tris-HCl pH 7.5, 50 mM NaCl, 1 mM DTT, 4% glycerol, room temperature, 30 min; GST-TFs on glutathione beads, 16-mer random dsDNA library, 0.1% formaldehyde crosslink after washing; high values mean tight binding
Conditions in all cases: protein: recombinant; tags: N-terminal GST; dsDNA, one strand shown
FLI1 = target: T1, FLI1 (Homo sapiens, UniProt Q01543 1-452)
T1 sequence: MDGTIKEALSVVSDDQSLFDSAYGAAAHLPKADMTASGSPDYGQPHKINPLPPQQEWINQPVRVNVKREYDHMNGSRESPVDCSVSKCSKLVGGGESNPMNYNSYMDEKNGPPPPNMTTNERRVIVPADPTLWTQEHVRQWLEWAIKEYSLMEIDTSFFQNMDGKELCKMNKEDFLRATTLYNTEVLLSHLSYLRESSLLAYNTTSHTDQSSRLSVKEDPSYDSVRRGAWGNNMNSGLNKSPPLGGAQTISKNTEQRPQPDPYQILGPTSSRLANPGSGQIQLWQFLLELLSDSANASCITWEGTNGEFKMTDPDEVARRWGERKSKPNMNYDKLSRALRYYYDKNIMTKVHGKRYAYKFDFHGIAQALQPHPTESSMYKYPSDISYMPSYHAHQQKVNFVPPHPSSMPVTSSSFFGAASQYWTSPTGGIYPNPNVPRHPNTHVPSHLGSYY
Procedure, shortened: (§1)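 Human transcription factors fused to GST were expressed in yeast, captured on glutathione beads, given DNA barcodes and pooled with a GST-only negative control. Pools were incubated with 200 nmole of a 16-mer random double-stranded DNA library in Tris/NaCl/DTT/glycerol buffer at room temperature for 30 min. They were then washed, crosslinked with 0.1% formaldehyde, proximity-ligated (BsaI/T4 ligase, 1 h, 37 °C), PCR-amplified and sequenced on an Illumina NextSeq500. Binding signal is each 6-mer's read frequency for a factor divided by its frequency for the GST control.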

ELK1 = target: T2, ELK1 (Homo sapiens, UniProt P19419 1-428)
T2 sequence: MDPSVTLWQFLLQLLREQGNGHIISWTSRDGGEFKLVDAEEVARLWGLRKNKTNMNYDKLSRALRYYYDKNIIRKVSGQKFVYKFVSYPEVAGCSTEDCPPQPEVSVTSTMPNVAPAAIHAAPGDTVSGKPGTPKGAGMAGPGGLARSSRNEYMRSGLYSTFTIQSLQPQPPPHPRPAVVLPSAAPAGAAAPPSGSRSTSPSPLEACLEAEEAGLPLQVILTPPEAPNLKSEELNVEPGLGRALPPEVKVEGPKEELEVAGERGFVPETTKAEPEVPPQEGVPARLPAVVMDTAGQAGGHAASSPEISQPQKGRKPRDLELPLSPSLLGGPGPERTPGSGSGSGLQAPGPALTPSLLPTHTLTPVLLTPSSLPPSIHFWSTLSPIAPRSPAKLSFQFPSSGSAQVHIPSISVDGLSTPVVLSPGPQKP
Procedure, shortened: as §1

GABPA = target: T3, GABPA (Homo sapiens, UniProt Q06546 1-454)
T3 sequence: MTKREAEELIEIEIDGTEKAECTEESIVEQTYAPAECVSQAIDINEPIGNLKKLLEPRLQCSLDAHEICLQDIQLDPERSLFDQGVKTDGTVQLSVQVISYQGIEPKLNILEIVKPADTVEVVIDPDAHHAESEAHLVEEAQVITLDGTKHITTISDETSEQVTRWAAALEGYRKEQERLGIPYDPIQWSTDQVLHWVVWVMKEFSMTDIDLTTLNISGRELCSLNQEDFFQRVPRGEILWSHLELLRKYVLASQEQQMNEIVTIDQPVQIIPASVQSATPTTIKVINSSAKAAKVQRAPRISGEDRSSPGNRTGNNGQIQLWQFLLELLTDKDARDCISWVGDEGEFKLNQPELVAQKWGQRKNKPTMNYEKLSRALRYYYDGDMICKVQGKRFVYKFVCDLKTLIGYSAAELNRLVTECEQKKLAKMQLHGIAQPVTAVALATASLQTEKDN
Procedure, shortened: as §1

ERG = target: T4, ERG (Homo sapiens, UniProt P11308 1-479)
T4 sequence: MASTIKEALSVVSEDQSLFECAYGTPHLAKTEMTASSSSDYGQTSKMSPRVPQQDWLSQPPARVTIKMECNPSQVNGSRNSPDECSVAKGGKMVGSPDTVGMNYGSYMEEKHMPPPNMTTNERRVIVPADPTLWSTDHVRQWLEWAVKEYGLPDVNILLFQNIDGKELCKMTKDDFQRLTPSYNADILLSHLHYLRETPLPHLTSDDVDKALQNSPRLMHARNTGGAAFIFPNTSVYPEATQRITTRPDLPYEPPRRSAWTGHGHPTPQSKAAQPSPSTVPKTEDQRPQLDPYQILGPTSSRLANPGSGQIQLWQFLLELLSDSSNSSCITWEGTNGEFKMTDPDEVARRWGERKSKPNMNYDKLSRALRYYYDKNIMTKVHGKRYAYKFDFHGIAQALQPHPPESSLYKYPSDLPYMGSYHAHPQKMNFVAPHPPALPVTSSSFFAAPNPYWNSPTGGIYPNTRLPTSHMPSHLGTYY
Procedure, shortened: as §1

ELF1 = ELF1 (Homo sapiens, UniProt P32519 1-619)
Chain of ELF1 (P32519 whole entry): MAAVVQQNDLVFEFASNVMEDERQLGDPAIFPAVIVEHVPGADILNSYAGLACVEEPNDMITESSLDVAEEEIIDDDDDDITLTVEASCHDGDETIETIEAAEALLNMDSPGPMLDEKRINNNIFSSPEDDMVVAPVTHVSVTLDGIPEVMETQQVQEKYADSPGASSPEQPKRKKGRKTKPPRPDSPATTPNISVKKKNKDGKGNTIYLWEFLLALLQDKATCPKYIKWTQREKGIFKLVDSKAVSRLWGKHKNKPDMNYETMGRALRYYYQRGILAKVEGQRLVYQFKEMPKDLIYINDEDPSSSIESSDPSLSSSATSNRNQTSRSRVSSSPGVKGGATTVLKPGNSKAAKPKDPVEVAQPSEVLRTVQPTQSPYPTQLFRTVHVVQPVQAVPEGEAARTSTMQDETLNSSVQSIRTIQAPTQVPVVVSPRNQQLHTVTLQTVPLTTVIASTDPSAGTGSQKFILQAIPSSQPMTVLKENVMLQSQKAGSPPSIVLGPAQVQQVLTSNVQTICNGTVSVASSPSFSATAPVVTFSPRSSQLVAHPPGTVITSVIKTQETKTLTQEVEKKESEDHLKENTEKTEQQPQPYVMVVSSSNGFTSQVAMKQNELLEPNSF
Procedure, shortened: as §1

EHF = target: T5, EHF (Homo sapiens, UniProt Q9NZC4 1-300)
T5 sequence: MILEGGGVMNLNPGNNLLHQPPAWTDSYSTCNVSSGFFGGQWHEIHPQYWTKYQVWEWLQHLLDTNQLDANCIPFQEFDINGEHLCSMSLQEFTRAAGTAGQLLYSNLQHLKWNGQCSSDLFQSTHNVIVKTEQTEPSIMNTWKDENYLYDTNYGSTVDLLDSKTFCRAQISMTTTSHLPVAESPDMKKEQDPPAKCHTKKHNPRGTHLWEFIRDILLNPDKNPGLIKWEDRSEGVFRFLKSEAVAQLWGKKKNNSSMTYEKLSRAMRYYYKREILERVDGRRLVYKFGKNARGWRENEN
Procedure, shortened: as §1

SPIB = SPIB (Homo sapiens, UniProt Q01892 1-262)
Chain of SPIB (Q01892 whole entry): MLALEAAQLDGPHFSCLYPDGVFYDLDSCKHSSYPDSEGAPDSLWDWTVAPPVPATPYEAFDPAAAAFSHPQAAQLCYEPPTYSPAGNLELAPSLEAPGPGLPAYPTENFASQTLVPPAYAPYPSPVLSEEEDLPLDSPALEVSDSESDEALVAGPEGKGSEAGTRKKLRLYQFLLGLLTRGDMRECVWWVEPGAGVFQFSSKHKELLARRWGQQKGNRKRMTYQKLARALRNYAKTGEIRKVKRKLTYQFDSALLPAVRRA
Procedure, shortened: as §1

ELK3 = target: T6, ELK3 (Homo sapiens, UniProt P41970 1-407)
T6 sequence: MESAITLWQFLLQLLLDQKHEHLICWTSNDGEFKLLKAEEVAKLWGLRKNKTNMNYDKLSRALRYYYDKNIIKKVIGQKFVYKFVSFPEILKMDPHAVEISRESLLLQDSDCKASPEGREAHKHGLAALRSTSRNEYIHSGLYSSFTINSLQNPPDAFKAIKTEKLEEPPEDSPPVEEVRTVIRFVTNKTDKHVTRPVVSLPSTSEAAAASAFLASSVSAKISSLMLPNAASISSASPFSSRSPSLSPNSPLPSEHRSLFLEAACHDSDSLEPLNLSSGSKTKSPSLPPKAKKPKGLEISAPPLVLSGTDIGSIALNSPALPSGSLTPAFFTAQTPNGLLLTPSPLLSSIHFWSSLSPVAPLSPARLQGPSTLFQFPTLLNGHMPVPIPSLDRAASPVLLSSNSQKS
Procedure, shortened: as §1

SPIC = target: T7, SPIC (Homo sapiens, UniProt Q8N5J4 1-248)
T7 sequence: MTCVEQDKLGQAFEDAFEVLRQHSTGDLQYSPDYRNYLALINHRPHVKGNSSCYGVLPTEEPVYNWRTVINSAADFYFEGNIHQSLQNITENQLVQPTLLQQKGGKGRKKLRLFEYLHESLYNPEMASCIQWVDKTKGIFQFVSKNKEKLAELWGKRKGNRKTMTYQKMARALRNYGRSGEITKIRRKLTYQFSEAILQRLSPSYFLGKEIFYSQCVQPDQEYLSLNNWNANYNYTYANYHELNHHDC
Procedure, shortened: as §1

In the case of TTAGAT, the binding signal (FLI1) is reported as 1.05 fold enrichment (6-mer frequency, TF over GST control), the binding signal (ELK1) is reported as 1.16 fold enrichment (6-mer frequency, TF over GST control) and the binding signal (GABPA) is reported as 1.06 fold enrichment (6-mer frequency, TF over GST control). The binding signal (ERG) was 1.04 fold enrichment (6-mer frequency, TF over GST control), the binding signal (ELF1) was 1.03 fold enrichment (6-mer frequency, TF over GST control) and the binding signal (EHF) was 1.13 fold enrichment (6-mer frequency, TF over GST control). For the same sequence, the binding signal (SPIB) was 1.05 fold enrichment (6-mer frequency, TF over GST control), the binding signal (ELK3) was 1.09 fold enrichment (6-mer frequency, TF over GST control) and the binding signal (SPIC) was 1.04 fold enrichment (6-mer frequency, TF over GST control).
